Our source for the growth values is PubChem BioAssay (NCI).

Where “and” joins values, the source holds several entries; their conditions need not be identical. Identical values can stand only once. The panel holds about 83,000 compounds, 20% with a hit somewhere; the sample as a whole holds those more often.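 How to read the values: 0–100, growth inhibition (40 = 60% inhibited); 0, no net growth; -100 to 0, cell death (-40 = 40% of starting cells died; -100 = all dead).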 Unmarked numbers belong to inactive results. Calls of active or inactive are those of the source. The calls were made as follows: active = growth percent below 10; inactive = the rest.

Among the test systems are HCT-15 colon; HT29 colon; SNB-75 CNS; SNB-19 CNS; U251 CNS; PC-3 prostate; SK-MEL-5 melanoma; UACC-62 melanoma; SK-MEL-28 melanoma; SK-MEL-2 melanoma; EKVX NSCLC; SN12C renal; UO-31 renal; TK-10 renal; ACHN renal; A498 renal; CCRF-CEM leukemia; MOLT-4 leukemia; LOX IMVI melanoma; CAKI-1 renal.
What all share (assay): NCI-60 one-dose screen, 48 h (100 = growth as untreated, 0 = no growth, -100 = all killed)
Settings in all cases: 10 µM unless noted

In the case of `O=C1c2cc3c(cc2-c2c1c1ccc(Cl)cc1c(=O)n2CCCn1ccnc1)OCO3`, the growth with HCT-15 colon is 7.3% (active); in the test with HT29 colon, -62.9% (active); with SNB-75 CNS it was 0.456% (active); in the test with SNB-19 CNS it was 17.3%; with U251 CNS, -33.1% (active); with PC-3 prostate, 19.9%. The growth in the test on SK-MEL-5 melanoma is -93% (active); with UACC-62 melanoma, -57.7% (active); in the test with SK-MEL-28 melanoma, 15.5%; with SK-MEL-2 melanoma it was 31.1%; in the test with EKVX NSCLC, 42.4%; in the test with SN12C renal, 12.6%. For the same molecule, the growth in the test with UO-31 renal is -7.59% (active); in the test on TK-10 renal it was 46.3%; in the test on ACHN renal, -19% (active); in the test on A498 renal, -12.9% (active); in the test with CCRF-CEM leukemia it was 3.44% (active); with MOLT-4 leukemia, -28.2% (active).
Regarding `C=C(c1ccc(C(=O)O)cc1)c1cc2c(cc1C)C(C)(C)CCC2(C)C`, the growth with HCT-15 colon was 74.7% and 65.1%; in the test on HT29 colon it was 93.2% and 62.7%; with SNB-75 CNS it was 94.9% and 82.7%; in the test with SNB-19 CNS, 75.2% and 79.6%; in the test with U251 CNS, 84.1% and 62.8%; in the test on PC-3 prostate, 68.9%. Also, the growth was 83% and 76.6% in the test on SK-MEL-5 melanoma; 80.2% and 81.8% in the test on LOX IMVI melanoma; 137% and 72.9% in the test on SK-MEL-28 melanoma; 47.7% and 56.2% in the test with SK-MEL-2 melanoma; 57.5% and 56.7% with EKVX NSCLC; 87.5% and 77.5% in the test on SN12C renal. Moreover, the growth with UO-31 renal was 71.3% and 66.9%; with TK-10 renal, 89.8%; in the test on ACHN renal, 74.1% and 57.5%; in the test on CAKI-1 renal, 70.4% and 82.1%; in the test on A498 renal, 133% and 110%; in the test with CCRF-CEM leukemia, 60.4% and 90%. Further, the growth with MOLT-4 leukemia is 71.2% and 79.4%.
Regarding `CCCCCCNC(=O)Oc1ccc(/C(=C(/CC)Cc2ccccc2)c2ccc(OCCCN(C)C)cc2)cc1`, the growth in the test with HCT-15 colon is 14.7%; in the test on HT29 colon, 18.9%; in the test with SNB-75 CNS, 68.4%; with SNB-19 CNS it was 88.3%; with U251 CNS, 60.4%; in the test on PC-3 prostate, 73.2%. Further, the growth in the test on SK-MEL-5 melanoma was 87.7%; in the test on LOX IMVI melanoma, -15% (active); in the test with SK-MEL-28 melanoma it was 101%; in the test on SK-MEL-2 melanoma, 106%; with EKVX NSCLC it was 89.2%; in the test with SN12C renal it was 87.1%. The growth was 59% in the test on UO-31 renal; 82.2% in the test on TK-10 renal; 100% in the test on ACHN renal; 89.6% with CAKI-1 renal; 89.9% in the test with A498 renal; 69.4% in the test on CCRF-CEM leukemia. Moreover, in the test on MOLT-4 leukemia, the growth was 67.1%.
For `COc1cc2nc3cc([N+](=O)[O-])ccc3c(NCCNCC(C)(C)O)c2cc1OC`, the growth is 17% with HCT-15 colon; -11.7% (active) in the test with HT29 colon; -55.7% (active) in the test on SNB-75 CNS; -10.5% (active) with SNB-19 CNS; -23.6% (active) in the test on U251 CNS; -35.6% (active) in the test with PC-3 prostate. Besides, the growth with SK-MEL-5 melanoma was -71.3% (active); in the test on UACC-62 melanoma, -48.6% (active); with SK-MEL-28 melanoma, -25.7% (active); with SK-MEL-2 melanoma, -45.5% (active); in the test on EKVX NSCLC, 7.08% (active); in the test with SN12C renal, -17.1% (active). Besides, the growth with TK-10 renal was 9.89% (active); in the test on CAKI-1 renal it was 16.1%; in the test with A498 renal, -48.8% (active); in the test with CCRF-CEM leukemia, 0.0876% (active); with MOLT-4 leukemia, 5.85% (active).
As for `O=C(/C=C/c1ccccc1)c1cccs1`, the growth with HCT-15 colon is 95.1% and 95.5%; in the test on HT29 colon it was 99.8% and 90.7%; in the test on SNB-75 CNS, 102% and 97.3%; in the test with SNB-19 CNS it was 93.6% and 104%; with U251 CNS it was 80.8% and 85.9%; in the test with PC-3 prostate, 90.8% and 103%. Moreover, the growth was 101% and 100% in the test on SK-MEL-5 melanoma; 82.1% and 64.5% in the test on LOX IMVI melanoma; 111% and 105% in the test with SK-MEL-28 melanoma; 105% and 107% with SK-MEL-2 melanoma; 97.6% and 94.7% in the test with EKVX NSCLC; 96.7% and 94.1% in the test with SN12C renal. The growth in the test on UO-31 renal was 88.9% and 94.1%; in the test on TK-10 renal, 95.5% and 103%; with ACHN renal it was 100% and 110%; in the test with CAKI-1 renal, 99.9% and 93.7%; with A498 renal it was 94.4% and 91.6%; in the test with CCRF-CEM leukemia, 82.7%. Further, in the test with MOLT-4 leukemia, the growth was 109% and 96%.
For the molecule `COC(=O)c1[nH]nc(OC)c1C1(C(C#N)c2nc3ccccc3s2)CCCc2ccccc21` (stereo not given), the growth in the test on HCT-15 colon was 102%; with HT29 colon, 95.8%; with SNB-75 CNS, 86.4%; in the test with SNB-19 CNS, 96.7%; with U251 CNS, 96.5%; in the test with PC-3 prostate, 79.5%. Moreover, the growth in the test on SK-MEL-5 melanoma is 97.8%; in the test on LOX IMVI melanoma, 95%; with SK-MEL-28 melanoma, 78.9%; in the test with SK-MEL-2 melanoma, 88.7%; with EKVX NSCLC, 88.5%; in the test on SN12C renal, 86%. The growth is 72.4% in the test on UO-31 renal; 139% with TK-10 renal; 89.1% in the test on ACHN renal; 94.5% in the test on CAKI-1 renal; 109% in the test with A498 renal; 96.5% in the test with CCRF-CEM leukemia. Besides, in the test with MOLT-4 leukemia, the growth is 102%.
On to `C=C1CCC2C3(C)COC(c4ccc(NC(C)=O)cc4)OC3CCC2(C)C1C/C=C1/C(=O)OCC1O` (stereo not given), for which the growth with HCT-15 colon is 63.3%; with HT29 colon, 52.2%; in the test on SNB-75 CNS it was 63.9%; in the test on SNB-19 CNS, 83.6%; in the test on U251 CNS, 54.7%; in the test with PC-3 prostate, 42.2%. Besides, the growth is 29% in the test with SK-MEL-5 melanoma; 55.4% in the test with LOX IMVI melanoma; 88.6% in the test with SK-MEL-28 melanoma; 84.4% in the test on SK-MEL-2 melanoma; 39.6% with EKVX NSCLC; 91.6% in the test with SN12C renal. The growth is 68.3% in the test with UO-31 renal; 75.3% in the test with TK-10 renal; 65.8% in the test on ACHN renal; 87.7% in the test on CAKI-1 renal; 57% in the test on A498 renal; 27.3% with CCRF-CEM leukemia. Besides, the growth in the test with MOLT-4 leukemia is 26.7%.
